UBC9 SUMO inh = blocks human SUMOylation mediated by UBC9. P63279. HTRF SUMOylation assay, SAE1/SAE2 + UBC9, in vitro. inhibition, % at 35 µM. 290,000 compounds, 0.36% hits. AID 2006; in the data active = inhibition above about 50%, passing the limit was not always enough; inconclusive = no clear call, values can overlap the other calls
eIF4H FP inh = inhibitors of RNA binding by human eIF4H; Q15056; eIF4H fluorescence polarization binding assay; inhibition, % at 35 µM; 290,000 compounds, 0.94% hits;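 note: calls also rest on retests at 20 µM and on dose response follow-up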
ALR H2O2 inh = human ALR oxidase inhibition via reduced H2O2; purified ALR, DTT oxidation, H2O2 HRP-luminol luminescence; inhibition, % (concentration not given with the values); 290,000 compounds, 3.8% hits; AID 485317;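 active = mean replicate inhibition above about 79%, with every replicate also reaching it, limit read from the data; inconclusive = only one of the two criteria met; inactive = mean below limit and not every replicate reaching it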
Target sequence (P55789 whole entry, looked up): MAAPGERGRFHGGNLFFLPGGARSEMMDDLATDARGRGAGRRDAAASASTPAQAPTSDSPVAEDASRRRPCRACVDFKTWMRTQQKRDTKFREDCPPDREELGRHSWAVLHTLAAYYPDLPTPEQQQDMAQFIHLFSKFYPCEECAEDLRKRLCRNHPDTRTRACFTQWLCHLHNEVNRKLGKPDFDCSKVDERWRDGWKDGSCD
Efflux pump inh = antifungal efflux pump inhibition, Nile Red retention; AID 485275; S. cerevisiae Candida pump triplex; inhibition, % at 10 µM; 330,000 compounds, 0.44% hits;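 active = plate passing quality check with inhibition over a set limit, or well fluorescence over plate mean plus 4 SD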;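 note: Nile Red retained in pooled yeast measured as flow cytometry median fluorescence; 0% = buffer negative control and 100% = Enniatin B positive control; higher means more Nile Red kept so more efflux inhibition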
PABP1 MLLE inh = inhibitors of microRNA-mediated deadenylation, human PABP1 MLLE binding; inhibition, % at 20 µM; GST-MLLE / FITC-PAM2 fluorescence polarization; 360,000 compounds, 0.36% hits; P11940; in the data active = inhibition above about 35%, passing the limit was not always enough;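 note: plate controls were DMSO wells with GST-MLLE for no effect and wells lacking GST-MLLE protein for full effect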
PABP polyA inh = blocks human PABP binding to poly(A) RNA; AID 2014; fluorescence polarization; P11940; 290,000 compounds, 1% hits; inhibition, % at 35 µM;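 note: calls also rest on retests at 20 µM and on dose response follow-up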
Starred values were filed as active, the others as inactive. An excerpt weighted towards active compounds, which were near 4.7% of everything screened. Unless noted, the rule behind the calls is not given here.

Screening CC(=O)Nc1ccc(SCC(=O)c2cc(C)ccc2C)cc1 returned UBC9 SUMO inh -20, eIF4H FP inh -7, ALR H2O2 inh 98*, Efflux pump inh 0, PABP1 MLLE inh 33 and PABP polyA inh 12.
Screening C=C(C)C(=O)Nc1cccc(C2=NOC3(C2)C[C@@H](C(N)=O)N(C(=O)c2ccc(Cl)cc2)C3)c1 (stereo not given in full) returned UBC9 SUMO inh 20, ALR H2O2 inh -5 and Efflux pump inh 0.
For CCC(C)n1c(=N)c(C#N)cc2c(=O)n3cc(C)ccc3nc21 (stereo not given) the results were UBC9 SUMO inh 14, eIF4H FP inh 58*, ALR H2O2 inh -2, Efflux pump inh 0, PABP1 MLLE inh -5 and PABP polyA inh 28*.
For Cc1cc(C)nc(SCc2cc(=O)c(OC(=O)c3ccco3)co2)n1 the results were UBC9 SUMO inh 13, eIF4H FP inh 11, ALR H2O2 inh 21, Efflux pump inh 0, PABP1 MLLE inh -3 and PABP polyA inh 6.
For S=C(NCc1ccco1)Nc1ccc(Cl)cn1 the results were UBC9 SUMO inh 18, eIF4H FP inh 12, ALR H2O2 inh -30, Efflux pump inh 0, PABP1 MLLE inh -32 and PABP polyA inh 11.
For Cc1cc(C(=O)Nc2sccc2C#N)c2ccccc2n1 the results were UBC9 SUMO inh 3, eIF4H FP inh 61, ALR H2O2 inh -9, Efflux pump inh 0, PABP1 MLLE inh -59 and PABP polyA inh 22*.
Screening Cc1cc(NC(=O)/C(C#N)=C/c2ccco2)n(-c2ccccc2)n1 returned UBC9 SUMO inh -2, eIF4H FP inh 12, ALR H2O2 inh -9, Efflux pump inh 0, PABP1 MLLE inh -1 and PABP polyA inh -5.
Screening Cc1ccc(NC(=O)CCl)c(C)c1 returned UBC9 SUMO inh 15, eIF4H FP inh -14, Efflux pump inh 0, PABP1 MLLE inh 5 and PABP polyA inh 8.
`CCOC(=O)CSc1nc2cc(OC)ccc2cc1C#N` gave UBC9 SUMO inh -11, eIF4H FP inh 12, Efflux pump inh 0, PABP1 MLLE inh -5 and PABP polyA inh 9.
Screening CS(=O)(=O)c1ccc(NCCc2ccccn2)c([N+](=O)[O-])c1 returned UBC9 SUMO inh 8, eIF4H FP inh -4, ALR H2O2 inh -2, Efflux pump inh 0, PABP1 MLLE inh 7 and PABP polyA inh 12.
Screening O=C(O)c1ccc(N/N=C/C=C/c2ccccc2)cc1 returned UBC9 SUMO inh 16, eIF4H FP inh -6, ALR H2O2 inh 92*, Efflux pump inh 0, PABP1 MLLE inh -1 and PABP polyA inh 0.
For O=S(=O)([N-]c1nc2ccccc2nc1-[n+]1ccc(-c2ccncc2)cc1)c1ccccc1 the results were UBC9 SUMO inh 16, eIF4H FP inh inconclusive, Efflux pump inh 0, PABP1 MLLE inh 158 and PABP polyA inh 0.
`CCc1nc(Nc2ccc(N3CCN(C(C)=O)CC3)cc2)c2oc3ccccc3c2n1` gave UBC9 SUMO inh 18, eIF4H FP inh -10, ALR H2O2 inh 96*, Efflux pump inh 0, PABP1 MLLE inh -2 and PABP polyA inh 25.
For C=CCn1c(-c2ccc(N)cc2)nc2ccccc21 the results were UBC9 SUMO inh 7, eIF4H FP inh -4, ALR H2O2 inh 95*, Efflux pump inh 0, PABP1 MLLE inh -15 and PABP polyA inh -5.
C=CCn1c(-c2ccc(OC)cc2)nc2ccccc21 was read as UBC9 SUMO inh 1, eIF4H FP inh 3, ALR H2O2 inh 7, Efflux pump inh 0, PABP1 MLLE inh 4 and PABP polyA inh 0.
CCNC(=O)C1CCCN(C(=O)c2ccc(C(F)(F)F)cc2)CC1 (stereo not given) was read as PABP1 MLLE inh -2.
Screening CC(C)CC1C(=O)N(Cc2cn(CCC3OCCO3)nn2)CCS(=O)(=O)N1Cc1ccc(-c2cccc(N(C)C)c2)cc1 (stereo not given) returned PABP1 MLLE inh 9.
Screening C[C@@H]1CN([C@H](C)CO)C(=O)Cc2cc(NC(=O)Nc3ccccc3)ccc2O[C@@H]1CN(C)C(=O)Nc1ccc2c(c1)OCO2 returned ALR H2O2 inh -11, Efflux pump inh 0 and PABP1 MLLE inh 2.
`CN(C)c1ccc(/C=N/NC(=O)CSc2ccccn2)cc1` gave UBC9 SUMO inh 0, eIF4H FP inh -7, ALR H2O2 inh 99*, Efflux pump inh 0, PABP1 MLLE inh -5 and PABP polyA inh -1.
`Cc1ccc2cc3cc(C(=O)NCCCN4CCCC4=O)oc3nc2c1` gave UBC9 SUMO inh 22, eIF4H FP inh -2, ALR H2O2 inh 78*, Efflux pump inh 0, PABP1 MLLE inh -4 and PABP polyA inh 3.

Compound activity: PubChem, several laboratories
